Measured values: PubChem BioAssay
Values without a mark were called inactive. The rule behind the calls is not given here.

target: Pantothenate synthetase (Mycobacterium tuberculosis (strain ATCC 25618 / H37Rv)) (UniProt P9WIL5); assay: Coupled enzyme confirmation of inhibitors against recombinant Mtb PanC (AID 375); details: coupled enzyme assay; at 10 µM, stronger effect = higher value;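 note: 0% = full reaction with vehicle and 100% = no enzyme background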
Sequence (P9WIL5 whole entry, looked up): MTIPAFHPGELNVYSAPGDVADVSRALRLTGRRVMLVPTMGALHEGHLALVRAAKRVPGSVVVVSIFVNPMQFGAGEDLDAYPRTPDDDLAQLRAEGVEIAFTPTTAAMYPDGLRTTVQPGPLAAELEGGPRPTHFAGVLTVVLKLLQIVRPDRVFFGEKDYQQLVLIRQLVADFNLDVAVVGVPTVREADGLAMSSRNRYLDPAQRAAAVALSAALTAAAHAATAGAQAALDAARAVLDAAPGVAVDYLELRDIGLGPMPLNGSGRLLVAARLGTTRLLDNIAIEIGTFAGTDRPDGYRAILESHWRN

Row | SMILES | inhibition [%]
1 | CCn1c(CNc2ccc(C)cc2)nnc1SCC(=O)NCc1ccccc1 | 0
2 | Cc1ccc(NC(=O)CSc2nnc(-c3ccccn3)n2C)cc1 | 1
3 | O=c1c[n+]([O-])c2ccccc2n1OCc1c(F)cccc1F | 4
4 | COc1cccc(OC)c1C(=O)Nc1ccc(CN2CCCCC2)cc1 | 0
5 | Cn1c(=O)c(-c2ccccc2)nn2c3ccccc3nc12 | 0
6 | COc1cccc(N2CCN(c3ncnc4c3[nH]c3ccc(F)cc34)CC2C)c1 (stereo not given) | 0
7 | FC(F)Oc1ccc(-c2csc(Cc3nnc4n3CCCCC4)n2)cc1 | 0
8 | Cc1ccc(C(=O)CC2(O)C(=O)N(CN3CCOCC3)c3ccccc32)cc1 (stereo not given) | 7
9 | CC1(C)CC(=O)C=C(Nc2ccc(F)cc2)C1 | 0
10 | Brc1ccc(C2=Nn3c(nnc3-c3ccncc3)SC2)cc1 | 0
11 | COc1ccccc1C(=O)N1CCN=C1SCc1cccnc1 | 0
12 | Cc1ccc(S(=O)(=O)Cn2nnnc2CN(Cc2ccco2)Cc2cccs2)cc1 | 0
13 | Cc1ccc(S(=O)(=O)CC(=O)N2CCCCCC2)cc1 | 0
14 | Cc1ccc(Cl)c(Nc2ccccc2C(=O)O)c1Cl | 0
15 | Cn1cnnc1SCC(=O)Nc1sc2c(c1C#N)CCCCC2 | 1
16 | Cc1c(C)c2ccc(OC3CCCCC3=O)cc2oc1=O (stereo not given) | 2
17 | COc1cc(Cn2c(-c3nonc3N)nc3ccccc32)ccc1C | 0
18 | CCOC(=O)N1CCC(Nc2nc3ccccc3n3cnnc23)CC1 | 10
19 | CN1C(=O)C(O)(CC(=O)c2ccc3c(c2)OCO3)c2ccccc21 (stereo not given) | 0
20 | O=C1c2ccccc2C(=O)N1C/C=C/c1ccccc1 | 2

Row | SMILES | inhibition [%]
21 | CCOC(=O)Cc1csc(NC(=O)CN(C)S(=O)(=O)c2ccc3c(c2)CCC(=O)N3)n1 | 0
22 | CCOCCCNC(=O)Cn1cc2c(n1)CCCCC2 | 2
23 | COc1ccccc1Cn1nnc2c(=O)[nH]c(C3CCN(C(=O)c4ccccc4Cl)CC3)nc21 | 0
24 | CCc1nnc(NC(=O)CSc2nc(-c3ccc(OC)cc3)ns2)s1 | 0
25 | N#Cc1ccccc1NC(=O)CSc1nnc(-c2ccccc2)n1-c1ccccc1 | 0
26 | CC(=O)Nc1ccc2c(c1)nc(CCNC(=O)c1ccccc1)n2C | 0
27 | Cc1c(C(=O)O)sc2nc3n(c(=O)c12)CCC(C)CC3 (stereo not given) | 2
28 | COC(=O)Cn1c(=O)c2c(nc(Br)n2CC(=O)OC)n(C)c1=O | 0
29 | Cc1ccc(N(Cc2ccco2)C(=O)c2cccc(S(=O)(=O)N(C)C)c2)cc1 | 5
30 | O=C(CCSc1nnc(-c2ccncc2)o1)Nc1ccccc1 | 0
31 | O=C1c2cccnc2C(=O)N1c1cccc(-c2nc3ccccc3o2)c1 | 3
32 | O=C(O)c1ccc(COc2c(F)c(F)cc(F)c2F)cc1 | 0
33 | O=C(NC1CCCCCC1)C1c2ccccc2C(=O)N1Cc1cccnc1 (stereo not given) | 3
34 | CCCCn1c(SCC(=O)Nc2ccc(OC)cc2)nc2ccc(N3CCOCC3)cc2c1=O | 0
35 | CC(C)C(NC(=O)c1ccco1)C(=O)NCC(c1ccco1)N1CCCCC1 (stereo not given) | 3
36 | CCOC(=O)N1CCC2(CC1)CC(=O)c1c(ccc3oc(C(=O)O)c(C)c13)O2 | 0
37 | O=C(NCCCN1CCCC1=O)c1ccc2c(=O)n(Cc3ccco3)c(=S)[nH]c2c1 | 0
38 | CCN(CC)Cc1nc2c(c(=O)[nH]1)C1(CCCCC1)Cc1ccccc1-2 | 3
39 | CCOC(=O)C1=C(C)Nc2nnnn2C1c1c[nH]c2ccccc12 (stereo not given) | 3
40 | c1ccc(OCc2nc(-c3ccccc3)no2)cc1 | 0
